Source: PubChem BioAssay
Only some compounds are listed: those with a hit (about 3.1% of all), similar ones and a draw of the others.
Nrf2 block: Nrf2 qHTS screen for inhibitors. 360,000 tested, 2.1% active. Potency, µM (titrated, usually from 46 µM), most hits filed as inhibitors. A549 ARE-Fluc reporter, luciferase luminescence, 18-24 h; also: nearly all actives have a fitted effect of over 60% in size
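In this cell-based qHTS, ARE-driven firefly luciferase in A549 cells reports Nrf2 activity; the luminescent signal after BugLite lysis is the measured value, with a prior CellTiter-Fluor read for cell health.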
IDH1 R132H inh: qHTS for Inhibitors of mutant isocitrate dehydrogenase 1 (IDH1): qHTS. IDH1-R132H enzyme, NADPH consumption, diaphorase/resazurin fluorescence. Potency, µM (doses to about 76.6 µM), usual class: inhibitors. 390,000 tested, 0.093% active; also: nearly all actives have a fitted effect of over 65% in size
Target sequence (O75874 whole entry R132H, stated change not applied): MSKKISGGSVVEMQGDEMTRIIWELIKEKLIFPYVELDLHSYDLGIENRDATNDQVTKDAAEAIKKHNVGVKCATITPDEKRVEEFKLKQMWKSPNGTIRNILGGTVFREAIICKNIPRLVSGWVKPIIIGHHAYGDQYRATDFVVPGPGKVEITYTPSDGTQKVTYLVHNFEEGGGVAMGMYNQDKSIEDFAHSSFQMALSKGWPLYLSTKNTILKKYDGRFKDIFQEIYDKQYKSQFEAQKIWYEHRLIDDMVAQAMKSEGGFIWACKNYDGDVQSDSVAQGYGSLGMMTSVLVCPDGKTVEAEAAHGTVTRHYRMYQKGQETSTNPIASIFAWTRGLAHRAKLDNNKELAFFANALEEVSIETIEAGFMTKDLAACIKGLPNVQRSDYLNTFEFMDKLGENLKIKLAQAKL
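IDH1-R132H (0.5 ug/mL) preincubated 30 min with compound, then NADPH (0.016 mM) and alpha-KG (2 mM) added; 80 min at RT, pH 7.5. Remaining NADPH coupled via diaphorase/resazurin to fluorescence (540/590 nm); concentration-response curves normalized to no-enzyme control.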
rTrxR1 inhibitor: qHTS Assay for Inhibitors of Mammalian Selenoprotein Thioredoxin Reductase 1 (TrxR1): qHTS; Potency, µM (series often up to 114 µM), hits mostly inhibitors; Thioredoxin reductase 1, cytoplasmic (Rattus norvegicus), O89049; recombinant rTrxR1, NADPH fluorescence consumption, selenite substrate; 390,000 tested, 1% active; also: nearly all actives have a fitted effect of over 65% in size
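Rat TrxR1 (90 nM in the dispensed reagent) was pre-reduced with 400 uM NADPH for 5 min at room temperature, then incubated with compound for 15 min. After 400 uM selenite was added, NADPH fluorescence (Ex 340/Em 450 nm) was followed for 8 min.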
TrxR1 substrate: qHTS Assay for Substrates of Mammalian Selenoprotein Thioredoxin Reductase 1 (TrxR1): qHTS. purified TrxR1 substrate turnover, NADPH consumption readout. Potency, µM (highest dose often 114 µM). 390,000 tested, 0.01% active. AID 588456, 2011; also: nearly all actives have a fitted effect of over 50% in size
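Rat TrxR1, dispensed at 90 nM, was prereduced with 400 uM NADPH (final) for 5 min at ~22 deg C, then incubated with compound 15 min before 400 uM selenite. A first-read NADPH fluorescence drop versus no-compound background flagged substrates.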
A549 tox: Nrf2 qHTS screen for inhibitors: counterscreen for cytotoxicity | A549 ARE-Fluc cells, CellTiter-Fluor viability, 18-24 h | Potency, µM (titrated, usually from 46 µM), actives largely listed as inhibitors | 390,000 tested, 0.16% active | AID 504648, 2011
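A549 ARE-Fluc cells in 5% FBS OPTI-MEM, 5000 cells/well, rested 2 h then exposed to compounds in concentration-response for 18-24 h at 37 °C. Viability by CellTiter-Fluor fluorescence (Ex 405/Em 525) after 30 min; luciferase luminescence (BugLite, 15 min, RT) read afterwards.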
Mito fusion yeast: qHTS Assay for Small Molecule Inhibitors of Mitochondrial Division or Activators of Mitochondrial Fusion | 320,000 tested, 0.23% active | S. cerevisiae fusion-defective mutant growth rescue, CellTiterGlo 48 h | Potency, µM (top dose mostly 46.1 µM), most hits filed as activators; also: nearly all actives have a fitted effect of over 45% in size
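S. cerevisiae fusion-defective temperature-sensitive mutants (e.g. fzo1-1, mgm1-5) grown 48 h at 37C in YPEG (ethanol/glycerol non-fermentable) medium with 23 nl compound per well; growth rescue read as CellTiterGlo luminescence.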
Numbers stand for hits; n = inactive; u = inconclusive; x = no result shown; [ ] = dose if it differs, or a comment. Calls follow the shape of the dose curve; as a rule, active = well fitted curve in the direction sought with a large enough effect; inconclusive = small, poorly fitted or top-dose-only effect, or another doubt; inactive = no such curve, though single readings can be large; an effect the other way counts as inactive or inconclusive.

SMILES	Nrf2 block	IDH1 R132H inh	rTrxR1 inhibitor	TrxR1 substrate	A549 tox	Mito fusion yeast
O=C(Nc1ccccc1OC(F)F)c1cc2c(s1)CCC2	u	n	n	n	n	n
Cc1cc(C)cc(NC(c2cccc(Cl)c2)c2nnc(-c3ccccc3)o2)c1 (centres undefined)	n	n	n	n	n	x
CCOC(=O)C1CCN(c2c(C(=O)c3ccc(C)cc3)cnc3ccc(F)cc23)CC1	n	n	n	n	n	x
CN(CC(=O)Nc1c(Cl)cccc1Cl)C(=O)c1ccccc1SCC(=O)N1CCCC1	n	n	n	n	n	n
CCOc1cc(Br)c(CN2C(=O)NC3(CCCCCC3)C2=O)cc1OCC	21µM	n	n	n	u	n
O=C(Cn1cnc2onc(-c3ccc(F)cc3)c2c1=O)N1CCN(c2ccccc2F)CC1	n	n	n	n	n	x
N#Cc1nc(-c2ccc(OCc3ccccc3Cl)cc2)oc1N1CCC(C(N)=O)CC1	n	x	n	n	n	x
COc1cc(OC)c(OC)cc1/C=C/c1cc[n+](C)c2ccccc12	x	x	n	n	x	x
CC1CCN(Cc2nc(Cl)c3c4c(sc3n2)CCC4)CC1	n	n	32µM	n	n	n
O=[N+]([O-])c1cc(F)c2cccnc2c1O	u	n	45µM	n	n	n
O=C(O)c1cccc(-c2ccc(/C=c3/sc4nc5ccccc5n4c3=O)o2)c1	n	n	n	n	n	32µM
S=C(c1ccc(-c2ccc(Cl)c(Cl)c2)o1)N1CCOCC1	u	n	28.2µM	n	n	n
O=C1/C(=C\c2ccccc2)CN(C(=O)CCN2CCCCC2)C/C1=C/c1ccccc1	n	n	5µM	n	n	x
CCOC(=O)c1cnc2c(ccc3ccccc32)c1Nc1ccccc1O	n	n	n	n	n	x
Cc1cc(O)c(C(c2ccccc2)N2CCN(C)CC2)c(=O)n1Cc1ccco1 (centres undefined)	x	n	8.9µM	n	n	x
CC(=O)c1cccc(NC(=O)c2nc(-c3ccccc3)n(-c3cccc(Cl)c3)n2)c1	u	n	n	n	n	x
COc1ccc(S(=O)(=O)N2CCCCC2)cc1NCC(=O)Nc1ccc(C)cc1	16µM	n	n	n	n	n
Cc1cc(/C=C2\C=Cc3ccccc32)cc(C)c1[N+](=O)[O-]	x	x	20µM	n	x	x
COc1ccc(-n2nc(C(=O)NCC(=O)Nc3cccc(Cl)c3)c3ccccc3c2=O)cc1OC	14.6µM	n	n	n	n	n
CCn1nc([N+](=O)[O-])c(C(C#N)c2nc3cc(C(F)(F)F)ccc3s2)c(Cl)c1=O (centres undefined)	8.2µM	n	32µM	n	u	u
c1ccc(-c2cn(-c3ccccc3)c3[n+]2CCCS3)cc1	9.2µM	n	n	n	n	n
CN(C)CCCO[C@H]1C([C@H](O)CO)O[C@@H]2OC(C)(C)O[C@@H]21 (some centres undefined)	x	x	n	x	x	x
CCCC(=O)N1CCN(c2ccc(NC(=O)c3ccc([N+](=O)[O-])o3)cc2Cl)CC1	16µM	n	n	n	u	n
COCCn1c(=S)[nH]c2cc(C(=O)N3CCN(Cc4ccc5c(c4)OCO5)CC3)ccc2c1=O	u	n	n	n	n	n
C=CC(=O)N1C/C(=C/c2ccc(F)cc2)C(=O)/C(=C\c2ccc(F)cc2)C1	u	n	25.1µM	n	u	x
SMILES	Nrf2 block	IDH1 R132H inh	rTrxR1 inhibitor	TrxR1 substrate	A549 tox	Mito fusion yeast
CCN(c1ccccc1)c1nnc(NC(=O)Nc2ccc(C)cc2)s1	n	n	n	n	n	x
CCOC(=O)N1CCN(C(=O)Nc2sc3nc4n(c(=O)c3c2C)CCC(C)CC4)CC1 (centres undefined)	n	n	28µM	n	n	n
COc1ccc(C2Nc3ccccc3C(=O)N2Cc2ccccc2)cc1COc1ccc(NC(C)=O)cc1 (centres undefined)	n	x	x	x	n	x
O=C(NCc1cccc(Cl)c1)C1CCCN(c2ncnc3onc(-c4ccc(F)cc4)c23)C1 (centres undefined)	n	n	n	n	n	x
Cc1ccc(/C=C2\SC(=S)N(CCCC(=O)Nc3ccccn3)C2=O)cc1	2.3µM	n	n	n	u	n
CCOC(=O)c1ccc(-n2c(-c3ccc(C)cc3)c(C)n3c4c(=O)n(C)c(=O)n(C)c4nc23)cc1	n	n	n	n[11.4 µM]	n	x
CC(C)=NOc1cc(NC(=O)CCl)cc([N+](=O)[O-])c1	n	n	2.8µM	n	n	n
Cc1ccc2oc(-c3ccc(C)c(NC(=O)COc4ccc(Cl)cc4C)c3)nc2c1	x	x	n	n	x	x
Cc1ccc(S(=O)(=O)N2CCN(c3ccnc(-c4cccs4)n3)CC2)cc1	15µM	x	n	n	n	x
Cc1nc(-c2cccc(NC(=O)Cc3ccccc3)c2)cs1	u	n	n	n	n	n
COc1ccccc1C(=O)N1CCN(c2nc3cc(C)cc(C)c3cc2C#N)CC1	x	n	x	x	x	x
Fc1ccc(C2=CC(c3ccc(Br)o3)n3ncnc3N2)cc1 (centres undefined)	n	n	7.9µM	n	u	n
Cc1ccc2ncc(C)c(/C=C/c3ccc(N(C)C)cc3)c2c1	x	x	n	n	x	x
CCn1c2ccccc2c2cc(/C=C3\C=Cc4ccccc43)ccc21	x	x	n	n	x	x
Cc1ccc(NC(=O)CCN2C(=O)c3cccc4cccc(c34)C2=O)cc1	u	n	n	n	n	n
Cc1ccc(N2CCN(C(=O)c3cnn(-c4ccc(C)c(C)c4)c3C3CCNCC3)CC2)c(C)c1	n	n	n	n	n	x
CNc1cccc(S(=O)(=O)N2CCN(S(=O)(=O)c3ccc4c(c3)OCCO4)CC2)c1	n	x	x	x	n	x
Cc1cc(C)cc(C(=O)NCCc2sc(-c3ccc(F)cc3)nc2C)c1	x	n	n	n	n	x
COc1ccc(C(=O)CCN2CCN(c3ccccc3OC)CC2)cc1	n	n	14µM	n	n	n
COc1ccccc1CNC(=O)Cn1ncc2c(C)n(Cc3ccccc3Cl)c(C)c2c1=O	u	n	n	n	n	x
Cc1cccc(COCC(CC(C)C)N2CCN(C(=O)c3ccc(C(F)(F)F)cc3)CCC2=O)c1 (centres undefined)	n	n	n	n	n	n
Cc1cccc(OCC(=O)NCCCNC(=O)c2cccnc2)c1	u	n	n	n	n	n
CCOC(=O)CSc1nnc(NCC(=O)OC(C)C)c(=O)[nH]1	n	n	1.8µM	n	n	n
N#CC(c1cccc(Cl)c1)c1ccc2c(C(F)(F)F)cc(C(F)(F)F)nc2n1 (centres undefined)	x	n	n	n	6.51µM	n
O=C1CC(N2CCN(C/C=C/c3ccccc3)CC2)C(=O)N1CCc1ccccc1 (centres undefined)	9.2µM	n	n	n	n	n
